What all share (assay): universal protein binding microarray (PBM); transcription factors of Arabidopsis thaliana; high values mean tight binding
Experiment [1] addresses T1, GST-ANAC092(1-176) (Arabidopsis thaliana, UniProt Q9FKA0 1-176).
T1 sequence: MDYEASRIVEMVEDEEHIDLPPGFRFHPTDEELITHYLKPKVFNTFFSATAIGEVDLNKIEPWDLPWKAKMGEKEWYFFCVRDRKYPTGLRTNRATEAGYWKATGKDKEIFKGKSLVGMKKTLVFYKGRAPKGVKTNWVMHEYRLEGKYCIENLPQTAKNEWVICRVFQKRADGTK
The following applies: protein: recombinant; tags: GST; chain copies: 2; dsDNA, one strand shown. The gist of the method:
(§1)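 GST-tagged NAC-domain, full-length or DNA-binding-domain proteins were induced in cells, with zinc acetate added for zinc-finger proteins. They were purified on glutathione–Sepharose 4B and quantified by A280 or anti-GST western blot. Each was applied at 200 to 500 nM final, in duplicate, to custom all-10-mer Agilent 4 × 180K arrays made double-stranded by primer extension, with gapped and ungapped 8-mers scored. Binding is the normalised enrichment score (E-score).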

The target of experiment [2] is T2, GST-ANAC019 NAC domain (Arabidopsis thaliana, UniProt Q9C932 14-162).
T2 sequence: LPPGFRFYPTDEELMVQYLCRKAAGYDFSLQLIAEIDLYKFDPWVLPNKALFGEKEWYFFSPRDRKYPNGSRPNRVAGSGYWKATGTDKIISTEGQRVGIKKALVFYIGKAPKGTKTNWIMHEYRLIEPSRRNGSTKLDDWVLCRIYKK
The following applies: protein: recombinant; tags: GST; chain copies: 2; dsDNA, one strand shown. The gist of the method:
as §1

Experiment [3] concerns the target T3, GST-ATAF1 NAC domain (Arabidopsis thaliana, UniProt Q39013 7-158).
T3 sequence: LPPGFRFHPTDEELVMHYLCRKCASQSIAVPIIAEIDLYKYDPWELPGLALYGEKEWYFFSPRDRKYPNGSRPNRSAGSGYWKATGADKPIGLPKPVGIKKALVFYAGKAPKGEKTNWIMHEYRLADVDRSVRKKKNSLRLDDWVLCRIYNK
The note with it: protein: recombinant; tags: GST; chain copies: 2; dsDNA, one strand shown. The gist of the method:
as §1

Experiment [4] concerns the target T4, GST-ANAC092(1-285) full length (Arabidopsis thaliana, UniProt Q9FKA0 1-285).
T4 sequence: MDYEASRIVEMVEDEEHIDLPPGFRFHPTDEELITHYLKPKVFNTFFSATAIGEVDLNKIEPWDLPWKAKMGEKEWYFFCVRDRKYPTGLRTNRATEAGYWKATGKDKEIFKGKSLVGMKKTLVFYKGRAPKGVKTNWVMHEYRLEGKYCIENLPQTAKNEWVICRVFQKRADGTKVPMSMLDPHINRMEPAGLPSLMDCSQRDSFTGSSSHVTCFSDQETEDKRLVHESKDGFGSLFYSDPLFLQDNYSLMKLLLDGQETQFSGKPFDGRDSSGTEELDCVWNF
The following applies: protein: recombinant; tags: GST; chain copies: 2; dsDNA, one strand shown. In short, it runs like this: as §1

Experiment [5] concerns the target GST-WRKY1(266-371) (Arabidopsis thaliana, UniProt Q9SI37 266-371). The following applies: protein: recombinant; tags: GST; dsDNA, one strand shown. The gist of the method: as §1
Experiment [6] has as its target GST-NTL6(1-168) (Arabidopsis thaliana, UniProt Q9SCK6 1-168). The note with it: protein: recombinant; tags: GST; chain copies: 2; dsDNA, one strand shown. In short, it runs like this:
as §1

Experiment [7] concerns the target T5, GST-ANAC055(1-171) (Arabidopsis thaliana, UniProt Q9LDY8 1-171).
T5 sequence: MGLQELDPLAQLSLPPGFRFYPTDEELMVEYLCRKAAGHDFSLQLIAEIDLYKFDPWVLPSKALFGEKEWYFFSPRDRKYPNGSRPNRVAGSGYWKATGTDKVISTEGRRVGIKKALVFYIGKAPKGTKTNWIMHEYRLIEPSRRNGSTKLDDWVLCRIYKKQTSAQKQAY
The following applies: protein: recombinant; tags: GST; chain copies: 2; dsDNA, one strand shown. In short, it runs like this:
as §1

Experiment [8] addresses T6, GST-NAP(1-166) (Arabidopsis thaliana, UniProt O49255 1-166).
T6 sequence: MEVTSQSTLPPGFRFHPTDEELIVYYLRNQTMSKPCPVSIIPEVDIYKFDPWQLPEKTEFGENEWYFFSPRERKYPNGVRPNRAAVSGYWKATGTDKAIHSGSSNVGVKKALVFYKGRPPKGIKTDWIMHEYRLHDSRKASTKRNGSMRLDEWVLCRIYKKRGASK
The note with it: protein: recombinant; tags: GST; chain copies: 2; dsDNA, one strand shown. The gist of the method: as §1

The target of experiment [9] is T7, GST-NTL8 NAC domain (Arabidopsis thaliana, UniProt Q9XIN7 14-156).
T7 sequence: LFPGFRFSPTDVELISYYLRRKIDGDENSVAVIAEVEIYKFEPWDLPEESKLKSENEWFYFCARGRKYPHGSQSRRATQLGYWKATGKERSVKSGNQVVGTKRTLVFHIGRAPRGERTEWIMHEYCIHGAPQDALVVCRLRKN
The note with it: protein: recombinant; tags: GST; chain copies: 2; dsDNA, one strand shown. In short, it runs like this:
as §1

The target of experiment [10] is T8, GST-NST2(1-184) (Arabidopsis thaliana, UniProt Q9M274 1-184).
T8 sequence: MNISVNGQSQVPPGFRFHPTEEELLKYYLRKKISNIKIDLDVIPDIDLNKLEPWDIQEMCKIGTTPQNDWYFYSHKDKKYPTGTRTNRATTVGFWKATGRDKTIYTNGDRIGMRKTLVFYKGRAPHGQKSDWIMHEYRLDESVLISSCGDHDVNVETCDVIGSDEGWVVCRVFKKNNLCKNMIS
The following applies: protein: recombinant; tags: GST; chain copies: 2; dsDNA, one strand shown. The gist of the method:
as §1

Sequence of GST-NTL6(1-168) (Q9SCK6 1-168): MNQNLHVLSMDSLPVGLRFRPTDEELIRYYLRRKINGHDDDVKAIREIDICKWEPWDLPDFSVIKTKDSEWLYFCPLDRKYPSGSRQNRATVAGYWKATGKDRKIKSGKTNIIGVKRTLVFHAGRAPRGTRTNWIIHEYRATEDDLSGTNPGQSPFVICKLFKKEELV
Sequence of GST-WRKY1(266-371) (Q9SI37 266-371): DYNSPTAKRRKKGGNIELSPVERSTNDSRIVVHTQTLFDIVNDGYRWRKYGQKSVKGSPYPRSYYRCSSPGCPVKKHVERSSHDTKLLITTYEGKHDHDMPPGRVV

As to GGTCAACC, the binding signal was 0.144 E-score in [1]; 0.0527 E-score in experiment [2]; 0.0896 E-score in [3]; 0.061 E-score in experiment [4]; 0.491 E-score in experiment [5].

For GCGAAGAC, the binding signal came to 0.12 E-score in [6]; 0.0689 E-score in experiment [2]; 0.0506 E-score in [7]; 0.0548 E-score in experiment [8]; 0.109 E-score in [9]; 0.404 E-score in experiment [5].

Regarding AGTTGACC, the figures for the binding signal in experiment [6] and in experiment [5] were 0.0645 E-score and 0.49 E-score, respectively.

Consider CAGTCAAG, for which the binding signal in experiment [1] came out at 0.051 E-score; in experiment [4] it was 0.063 E-score; in [9], 0.0503 E-score; in experiment [5], 0.444 E-score.

On to CCCTTGAC, for which the binding signal was found to be 0.0597 E-score in experiment [1]; 0.0561 E-score in experiment [6]; 0.0511 E-score in [2]; 0.067 E-score in [8]; 0.151 E-score in [9]; 0.459 E-score in experiment [5].

As for GCGTGGAC, the binding signal in experiment [1] worked out at 0.0916 E-score; in [2], 0.0892 E-score; in experiment [4], 0.19 E-score; in experiment [5], 0.404 E-score.

With AAAGTCAG, the binding signal was found to be 0.1 E-score in experiment [1]; 0.0919 E-score in [2]; 0.0653 E-score in experiment [3]; 0.085 E-score in experiment [10]; 0.461 E-score in [5].

Regarding CCAGTCAA, the values for the binding signal in experiment [1], in experiment [2] and in experiment [5] were 0.0755 E-score, 0.0525 E-score and 0.474 E-score, respectively.

GGTTTGAC: the binding signal in experiment [6] came out at 0.131 E-score; in [2] it was 0.0692 E-score; in [7], 0.162 E-score; in [3], 0.171 E-score; in [4], 0.116 E-score; in [8] it was 0.0603 E-score. Besides, the figures for the binding signal in [10] and in experiment [5] were 0.177 E-score and 0.483 E-score, respectively.

Regarding AGTCTTCG, in [5], the binding signal was found to be 0.427 E-score.

Turning to TCGAGTCA, the binding signal in experiment [5] is 0.417 E-score.

Take CCGTCAAC: the figures for the binding signal in experiment [2] and in [5] were 0.0816 E-score and 0.451 E-score, respectively.

In the case of GAAGACCA, the figures for the binding signal in experiment [2] and in [5] were 0.0558 E-score and 0.442 E-score, respectively.

For the sequence GTGTCAAC, the binding signal in [2] was determined as 0.0933 E-score; in [8], 0.0561 E-score; in experiment [5], 0.404 E-score.

As for CGTTTGAC, the binding signal stood at 0.0858 E-score in experiment [3], 0.0589 E-score in [8], 0.0861 E-score in [10] and 0.476 E-score in [5].

For the sequence CTCGTCAA, the binding signal was 0.0602 E-score in experiment [7], 0.0515 E-score in [3], 0.0553 E-score in [8] and 0.424 E-score in experiment [5].

As for AGTCAGAC, the binding signal is 0.0719 E-score in experiment [2] and 0.442 E-score in experiment [5].

Turning to AGGTCAAT, the binding signal in experiment [6] turned out to be 0.137 E-score; in experiment [7], 0.0969 E-score; in [5], 0.478 E-score.

As for CTGACCAC, the binding signal in [2] was determined as 0.0574 E-score; in [5], 0.41 E-score.

Take GGTCAAGA: the binding signal in [2] is 0.09 E-score; in [4], 0.0594 E-score; in experiment [10], 0.08 E-score; in experiment [5] it was 0.477 E-score.

For ATTTGACC, the binding signal in experiment [7] is 0.079 E-score; in [5], 0.481 E-score.

As to GCGTTGAC, the binding signal in [2] worked out at 0.0691 E-score; in experiment [8] it was 0.116 E-score; in [5], 0.488 E-score.

Turning to GAGTCAAC, the binding signal in experiment [2] came to 0.14 E-score; in [5], 0.487 E-score.

Turning to AAAGTCTT, the values for the binding signal in experiment [6], in experiment [7] and in experiment [5] were 0.0508 E-score, 0.109 E-score and 0.429 E-score, respectively.

As for AGGTTGAC, the binding signal in experiment [3] was 0.13 E-score; in [5], 0.474 E-score.

As to GAATTGAC, the binding signal in experiment [7] is 0.0993 E-score; in [3], 0.092 E-score; in experiment [4] it was 0.0675 E-score; in experiment [10] it was 0.0714 E-score; in [9] it was 0.051 E-score; in experiment [5], 0.439 E-score.

CGTTGACC: the binding signal in [2] stood at 0.0797 E-score; in [8] it was 0.0594 E-score; in experiment [9], 0.123 E-score; in experiment [5] it was 0.496 E-score.

Take CAGTTGAC: the binding signal is 0.135 E-score in experiment [2]; 0.0582 E-score in experiment [7]; 0.112 E-score in [3]; 0.0525 E-score in experiment [8]; 0.0574 E-score in experiment [10]; 0.477 E-score in experiment [5].

For TGACCCCA, the figures for the binding signal in experiment [2] and in experiment [5] were 0.0651 E-score and 0.428 E-score, respectively.

For the sequence TCGTCAAA, the binding signal was determined as 0.0878 E-score in experiment [7], 0.0946 E-score in [3], 0.0744 E-score in [10] and 0.432 E-score in experiment [5].

For the sequence GAAAAGTC, the binding signal in experiment [2] came out at 0.139 E-score; in experiment [3] it was 0.137 E-score; in [8], 0.145 E-score; in [10], 0.0971 E-score; in [9], 0.19 E-score; in experiment [5] it was 0.413 E-score.

Consider GATTTGAC, for which the binding signal in experiment [3] is 0.122 E-score; in experiment [5], 0.464 E-score.

For the sequence GGTGGTCA, the binding signal was 0.0992 E-score in [2] and 0.43 E-score in [5].

As to GTTGACGA, the binding signal worked out at 0.0784 E-score in [3] and 0.453 E-score in experiment [5].

In the case of GGAAGTCA, the binding signal in experiment [6] was 0.132 E-score; in experiment [2], 0.0521 E-score; in [4], 0.0837 E-score; in experiment [9], 0.0895 E-score; in [5], 0.429 E-score.

In the case of GAAAGTCA, the binding signal turned out to be 0.0574 E-score in experiment [3], 0.0781 E-score in experiment [4] and 0.461 E-score in experiment [5].

As for GACTTGAC, the binding signal in [7] is 0.11 E-score; in experiment [3] it was 0.199 E-score; in experiment [4], 0.0614 E-score; in experiment [9], 0.0707 E-score; in [5], 0.458 E-score.

With GACCAAGA, the values for the binding signal in [2] and in experiment [5] were 0.0567 E-score and 0.403 E-score, respectively.
